In PubChem BioAssay:
Several values for one entry are separate records, joined by “and”; a condition that tells them apart may be missing. Equal values may be shown once. Results filed as inconclusive are left out. Activity calls are given as the source filed them.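 Rule for the calls, unless noted: active = compounds lowering colon cancer cell viability after pretreatment blocking the GSK3B kinase; inactive = the rest.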

Columns and labels:
[1] = stimulators of insulin release from INS-1E, primary screen, cell-based, 5 mM glucose, NPC library (AID 1117329;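 active = compound raises insulin release from rat beta cells at 5 mM glucose, no numeric limit stated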); conditions: rat INS-1E insulin secretion, at 10 µM, stronger effect = higher value
[2] = growth inhibition of GSK3B-pretreated HCT116 cells – cell-based, CellTiter-Glo, 0.2 to 20 µM (AID 1117336); conditions: HCT116 viability after GSK3B inhibitor, at 20 µM, stronger effect = higher value
[3] = inhibition of endothelial tube formation, primary screen, imaging, VEGF stimulated, CD31 staining, tube area, NPC library (AID 1117340;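 active = compound that reduces growth-factor-driven endothelial tube area in a mixed cell culture, no cutoff stated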); conditions: VEGF-stimulated ADSC/ECFC co-culture, at 10 µM, stronger effect = higher value
[4] = GLP1 release stimulators, primary, NCI-H716, NPC library (AID 1117341;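 active = compound raises GLP1 secretion from the human gut endocrine cells, with no numeric limit stated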); conditions: NCI-H716 cells, at 10 µM, stronger effect = higher value
[5] = HCT116 colon cancer cell growth inhibition, primary screen, CellTiter-Glo luminescence, NPC library (AID 1117342;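 active = compounds that lower survival of HCT116 colon cancer cells in the luminescence readout, no numeric limit stated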); conditions: at 20 µM (top of the series)
[6] = reduced SW480 viability measured with CellTiter-Glo, NPC library, primary (AID 1117343;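 active = compounds that lower viability of the colon cancer cells in the luminescence readout, with no numeric limit stated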); conditions: CellTiter-Glo luminescence; at 20 µM (top of the series)
[7] = NPC library primary testing for decreased DLD-1 cell viability via CellTiter-Glo (AID 1117346;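 active = compounds that lower survival of DLD-1 colon cancer cells in the luminescence readout, no cutoff given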); conditions: DLD-1 viability, CellTiter-Glo luminescence; at 20 µM (top of the series)
[8] = EMT-state selective cytotoxicity in co-culture – imaging, PC-3E GFP, TEM4-18 mCherry, primary screen (AID 1345086;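 active = compounds killing one labelled cell type while sparing the other, by normalised counts and ratio limits, not self-fluorescent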;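 for all read-outs here: cells exposed to compound for 72 h before imaging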;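 for red/green cell ratio (normalised): normalised mesenchymal count divided by normalised epithelial count so high means epithelial killing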); conditions: PC-3E GFP / TEM4-18 mCherry co-culture, imaging cell counts, at 1 µM; for red/green cell ratio (normalised): actives lie on both sides, counts scaled to control wells, 1 = unselective
[9] = tested on: Aerobactin synthetase IucA (Klebsiella pneumoniae); assay: inhibition of K. pneumoniae IucA enzyme – biochemical, Tocris library, absorbance (AID 1345561; call rule not given here;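 note: 100% = enzyme without compound and 0% = no enzyme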); conditions: purified IucA enzyme assay, absorbance (OD) read-out; stronger effect = lower value;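 tested at 8 µM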
[10] = viability loss in pontine glioma line – cell-based, SU-DIPG-XVII, MIPE5.0, CellTiter-Glo, qHTS, dose response (AID 1347060; cut-off not given, nearly all actives have AC50 up to about 26 µM;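 for AC50: cells exposed to compound for 48 hours before viability readout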); conditions: CellTiter-Glo ATP luminescence
[11] = viability loss in pontine glioma line – cell-based, SU-DIPG-XIII, MIPE4.0, CellTiter-Glo, qHTS, dose response (AID 1347061; cut-off not given, nearly all actives have AC50 up to about 37 µM;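 note: cells exposed to compound for 48 hours before readout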); conditions: CellTiter-Glo ATP luminescence
[12] = viability loss in pontine glioma line – cell-based, JHH-DIPG-1, MIPE4.0, CellTiter-Glo, qHTS, dose response (AID 1347062; cut-off not given, nearly all actives have AC50 up to about 27 µM;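 for AC50: cells exposed to compound for two days before readout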); conditions: JHH-DIPG-1 viability, CellTiter-Glo ATP luminescence
[13] = viability loss in pontine glioma line – cell-based, SU-DIPG-IV, MIPE4.0, CellTiter-Glo, qHTS, dose response (AID 1347063; cut-off not given, nearly all actives have AC50 up to about 30 µM;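 note: compound exposure lasted 48 hours before the viability readout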); conditions: CellTiter-Glo ATP luminescence
[14] = viability loss in pontine glioma line – cell-based, SU-DIPG-XIII, MIPE5.0, CellTiter-Glo, qHTS, dose response (AID 1347064; cut-off not given, nearly all actives have AC50 up to about 23 µM;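 for AC50: cells exposed to compound for 48 hours before the viability read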); conditions: CellTiter-Glo ATP luminescence
[15] = measured here: epithelial PC-3E GFP cell survival
[16] = measured here: mesenchymal TEM4-18 mCherry cell survival

Cc1cc2c(C(C)C)c(O)c(O)c(C=O)c2c(O)c1-c1c(C)cc2c(C(C)C)c(O)c(O)c(C=O)c2c1O
insulin secretion stimulation [1]: 0.5% (inactive)
viability decrease [2]: 82% (active)
tube area decrease [3]: 110% (active)
GLP1 secretion stimulation [4]: 76.4% (active)
inhibition of viability [5]: 91.7% (active)
viability decrease (inhibition) [6]: 108% (active)
viability decrease (inhibition) [7]: 64.1% (active)
red/green cell ratio (normalised) [8]: 0.91 (inactive)
normalised cell number [8, 15]: 1.04
normalised cell number [8, 16]: 0.95
remaining activity [9]: 103% (inactive)
AC50 [10]: 7.42 µM (active)
AC50 [11]: 23.5 µM (active)
AC50 [12]: 18.7 µM (active)
AC50 [13]: 18.7 µM (active)
AC50 [14]: 10.5 µM (active)

COCCCOc1cc(C[C@@H](C[C@H](N)[C@@H](O)C[C@H](C(=O)NCC(C)(C)C(N)=O)C(C)C)C(C)C)ccc1OC
insulin secretion stimulation [1]: 0.9% (inactive)
viability decrease [2]: -5.3% (inactive)
tube area decrease [3]: 19.9% (inactive)
GLP1 secretion stimulation [4]: -4.7% (inactive)
inhibition of viability [5]: 19.7% (inactive)
viability decrease (inhibition) [6]: 4.7% (inactive)
viability decrease (inhibition) [7]: 12.1% (inactive)
red/green cell ratio (normalised) [8]: 0.98 (inactive)
normalised cell number [8, 15]: 0.98
normalised cell number [8, 16]: 0.96
outcome [10]: inactive
outcome [11]: inactive
outcome [12]: inactive

CO[C@@H]1[C@@H](OC(N)=O)[C@@H](O)[C@H](Oc2ccc3c(O)c(NC(=O)c4ccc(O)c(CC=C(C)C)c4)c(=O)oc3c2C)OC1(C)C
insulin secretion stimulation [1]: -0.3% (inactive)
viability decrease [2]: -78.9% (inactive)
tube area decrease [3]: -1.9% (inactive)
GLP1 secretion stimulation [4]: 0.7% (inactive)
inhibition of viability [5]: -1.6% (inactive)
viability decrease (inhibition) [6]: -22.2% (inactive)
viability decrease (inhibition) [7]: -21.8% (inactive)
red/green cell ratio (normalised) [8]: 1.14 (inactive)
normalised cell number [8, 15]: 1.07
normalised cell number [8, 16]: 1.21
outcome [10]: inactive
outcome [11]: inactive
outcome [12]: inactive
outcome [13]: inactive
outcome [14]: inactive

C#CCN[C@@H]1CCc2ccccc21
insulin secretion stimulation [1]: 2.6% (inactive)
viability decrease [2]: -29.8% (inactive)
tube area decrease [3]: 3.2% (inactive)
GLP1 secretion stimulation [4]: 0% (inactive)
inhibition of viability [5]: -2% (inactive)
viability decrease (inhibition) [6]: -41% (inactive)
viability decrease (inhibition) [7]: -21.6% (inactive)
red/green cell ratio (normalised) [8]: 0.97 (inactive)
normalised cell number [8, 15]: 0.98
normalised cell number [8, 16]: 0.94
outcome [10]: inactive
outcome [11]: inactive
outcome [12]: inactive
outcome [13]: inactive
outcome [14]: inactive

COC(=O)[C@H]1[C@H]2C[C@@H]3c4[nH]c5cc(OC)ccc5c4CCN3C[C@H]2C[C@@H](OC(=O)c2cc(OC)c(OC)c(OC)c2)[C@@H]1OC
insulin secretion stimulation [1]: -0.3% (inactive)
viability decrease [2]: 24.4% (inactive)
tube area decrease [3]: 22.8% (inactive)
GLP1 secretion stimulation [4]: 3.6% (inactive)
inhibition of viability [5]: 40.1% (inactive)
viability decrease (inhibition) [6]: -42% (inactive)
viability decrease (inhibition) [7]: 10.4% (inactive)
red/green cell ratio (normalised) [8]: 1.08 (inactive) and 1.2 (inactive)
normalised cell number [8, 15]: 0.87 and 1.06
normalised cell number [8, 16]: 0.94 and 1.27
remaining activity [9]: 124% (inactive)

CCC(=O)O[C@]1(C(=O)SCF)[C@H](C)C[C@H]2[C@@H]3C[C@H](F)C4=CC(=O)C=C[C@]4(C)[C@@]3(F)[C@@H](O)C[C@@]21C
insulin secretion stimulation [1]: 0.4% (inactive)
viability decrease [2]: -30.2% (inactive)
tube area decrease [3]: -19.4% (inactive)
GLP1 secretion stimulation [4]: 9.8% (inactive)
inhibition of viability [5]: 6.27% (inactive)
viability decrease (inhibition) [6]: 39.6% (inactive)
viability decrease (inhibition) [7]: -7.2% (inactive)
remaining activity [9]: 125% (inactive)
outcome [10]: inactive
outcome [12]: inactive
outcome [13]: inactive

O=C(O)CN1C(=O)c2cccc3cccc(c23)C1=O
insulin secretion stimulation [1]: -1.8% (inactive)
viability decrease [2]: -2.7% (inactive)
tube area decrease [3]: -6.3% (inactive)
GLP1 secretion stimulation [4]: 1.6% (inactive)
inhibition of viability [5]: -17.1% (inactive)
viability decrease (inhibition) [6]: 22.8% (inactive)
viability decrease (inhibition) [7]: 2.05% (inactive)
red/green cell ratio (normalised) [8]: 1.28 (inactive)
normalised cell number [8, 15]: 1
normalised cell number [8, 16]: 1.28
remaining activity [9]: 110% (inactive)

Cc1cn[nH]c1
insulin secretion stimulation [1]: 0.4% (inactive)
viability decrease [2]: 20.3% (inactive)
tube area decrease [3]: 4.6% (inactive)
GLP1 secretion stimulation [4]: 1.6% (inactive)
inhibition of viability [5]: 0.47% (inactive)
viability decrease (inhibition) [6]: 19.8% (inactive)
viability decrease (inhibition) [7]: 2% (inactive)
red/green cell ratio (normalised) [8]: 0.92 (inactive) and 0.9 (inactive)
normalised cell number [8, 15]: 0.94 and 1.1
normalised cell number [8, 16]: 0.86 and 0.99
outcome [10]: inactive
AC50 [12]: 0.105 µM (active)
AC50 [13]: 3.32 µM (active)
outcome [14]: inactive

COc1ncnc(NS(=O)(=O)c2ccc(N)cc2)c1OC
insulin secretion stimulation [1]: 0.1% (inactive)
viability decrease [2]: -6.5% (inactive)
tube area decrease [3]: -10.7% (inactive)
GLP1 secretion stimulation [4]: 8.3% (inactive)
inhibition of viability [5]: -1.93% (inactive)
viability decrease (inhibition) [6]: -16.8% (inactive)
viability decrease (inhibition) [7]: -22.2% (inactive)
red/green cell ratio (normalised) [8]: 1.18 (inactive)
normalised cell number [8, 15]: 0.5
normalised cell number [8, 16]: 0.6
outcome [10]: inactive
outcome [11]: inactive
outcome [12]: inactive
outcome [13]: inactive
outcome [14]: inactive

Oc1cccc2[nH]ccc12
insulin secretion stimulation [1]: 4.05% (inactive)
viability decrease [2]: 41.8% (inactive)
tube area decrease [3]: -3.7% (inactive)
GLP1 secretion stimulation [4]: -2.4% (inactive)
inhibition of viability [5]: 9.6% (inactive)
viability decrease (inhibition) [6]: 0.4% (inactive)
viability decrease (inhibition) [7]: -8.1% (inactive)
red/green cell ratio (normalised) [8]: 0.85 (inactive)
normalised cell number [8, 15]: 1.31
normalised cell number [8, 16]: 1.12

C[C@@H]1CN(c2c(F)c(N)c3c(=O)c(C(=O)O)cn(C4CC4)c3c2F)C[C@H](C)N1
insulin secretion stimulation [1]: 2.1% (inactive)
viability decrease [2]: 13.2% (inactive)
tube area decrease [3]: -14.6% (inactive)
GLP1 secretion stimulation [4]: 0.3% (inactive)
inhibition of viability [5]: 23.4% (inactive)
viability decrease (inhibition) [6]: -0.6% (inactive)
viability decrease (inhibition) [7]: -18.8% (inactive)
red/green cell ratio (normalised) [8]: 0.99 (inactive)
normalised cell number [8, 15]: 1.12
normalised cell number [8, 16]: 1.11
outcome [10]: inactive
outcome [11]: inactive
outcome [12]: inactive
outcome [13]: inactive
outcome [14]: inactive

C#C[C@]1(O)CC[C@H]2[C@@H]3CCc4cc(O)ccc4[C@H]3CC[C@@]21C
insulin secretion stimulation [1]: 10.3% (inactive)
viability decrease [2]: 45.9% (inactive)
tube area decrease [3]: 85.8% (active)
GLP1 secretion stimulation [4]: -3.4% (inactive)
inhibition of viability [5]: 70.3% (active)
viability decrease (inhibition) [6]: 65.6% (active)
viability decrease (inhibition) [7]: 62.5% (active)
AC50 [10]: 16.6 µM (active)
outcome [14]: inactive

CNC[C@H](O)[C@@H](O)[C@H](O)[C@H](O)CO
insulin secretion stimulation [1]: 0.7% (inactive)
viability decrease [2]: -9.2% (inactive)
tube area decrease [3]: -17.1% (inactive)
GLP1 secretion stimulation [4]: 10.1% (inactive)
inhibition of viability [5]: 4.6% (inactive)
viability decrease (inhibition) [6]: 0.6% (inactive)
viability decrease (inhibition) [7]: 15.4% (inactive)
red/green cell ratio (normalised) [8]: 0.7 (inactive)
normalised cell number [8, 15]: 1.19
normalised cell number [8, 16]: 0.84
outcome [10]: inactive
outcome [11]: inactive
outcome [13]: inactive
outcome [14]: inactive

CC1(C)O[C@@H]2C[C@H]3[C@@H]4C[C@H](F)C5=CC(=O)C=C[C@]5(C)[C@@]4(F)[C@@H](O)C[C@]3(C)[C@]2(C(=O)CO)O1
insulin secretion stimulation [1]: 0.7% (inactive)
viability decrease [2]: -12.2% (inactive)
tube area decrease [3]: 14.7% (inactive)
GLP1 secretion stimulation [4]: -0.6% (inactive)
inhibition of viability [5]: 19.8% (inactive)
viability decrease (inhibition) [6]: 1.8% (active)
viability decrease (inhibition) [7]: 24.1% (inactive)
outcome [10]: inactive
outcome [11]: inactive
outcome [12]: inactive
outcome [14]: inactive

CCOC(=O)O[C@]1(C(=O)OCCl)CC[C@H]2[C@@H]3CCC4=CC(=O)C=C[C@]4(C)[C@H]3[C@@H](O)C[C@@]21C
insulin secretion stimulation [1]: 7% (inactive)
viability decrease [2]: 12.3% (inactive)
tube area decrease [3]: -0.4% (inactive)
GLP1 secretion stimulation [4]: 0.9% (inactive)
inhibition of viability [5]: 3.1% (inactive)
viability decrease (inhibition) [6]: 0.5% (inactive)
viability decrease (inhibition) [7]: 21.9% (inactive)
outcome [10]: inactive
outcome [11]: inactive
outcome [12]: inactive
outcome [14]: inactive

C#C[C@]1(O)CC[C@H]2[C@@H]3[C@H](C)CC4=C(CCC(=O)C4)[C@H]3CC[C@@]21C
insulin secretion stimulation [1]: -2.8% (inactive)
viability decrease [2]: 45.5% (inactive)
tube area decrease [3]: -5.2% (inactive)
GLP1 secretion stimulation [4]: 4.4% (inactive)
inhibition of viability [5]: -14.3% (inactive)
viability decrease (inhibition) [6]: 109% (active)
viability decrease (inhibition) [7]: 79.8% (active)
outcome [14]: inactive

Cc1nc(-c2ccc(OCC(C)C)c(C#N)c2)sc1C(=O)O
insulin secretion stimulation [1]: 3.8% (inactive)
viability decrease [2]: 25.8% (inactive)
tube area decrease [3]: -47.3% (inactive)
GLP1 secretion stimulation [4]: 4.1% (inactive)
inhibition of viability [5]: 25.4% (inactive)
viability decrease (inhibition) [6]: 57.5% (active)
viability decrease (inhibition) [7]: 28.7% (inactive)
red/green cell ratio (normalised) [8]: 1 (inactive)
normalised cell number [8, 15]: 1.08
normalised cell number [8, 16]: 1.08
outcome [10]: inactive
outcome [11]: inactive
outcome [12]: inactive
outcome [13]: inactive
outcome [14]: inactive
